# According to the supplement of paper PMC8728848:
# Many of the other results were omitted from the sample, so the strongest signals are more common in it than they were.
# B1: BSR4 (Toxoplasma gondii), Q95NL6 (protein)
# chain: MVMMGSMQQRRGGLRSNARQLLAVCMSGVVFFSSGQAVADNLLEGLLHRTLQQQVEVTSRLTVAGSDAKCDFFTPATQDSPPVSGSLTLSKGRMTATFECSATQALSISTIPTNIEQNVCDPKKTTNGTVCQFGANGSAGTEVTLKDLLETDRIVNWKVNEQREESNKSQKWSLELHNEDLPLTDKAFVVGCQATSAARGTESGKTAACKLTVNVEARASSLAENNVVTCAYGKGSNPNPVEVEMSTEKNTLTINCGSDGSLQPTTYAEEYCVADSKDVNRCSTTRFVEIFPKFLKSWWVTETQKRTSATLTIPQTDLPEADQQFLVGCVPKKTAPEDPKKDKESGTETGAPTSCTVLVTVKAASSASHASPTVQILAAASSAAA
# How the values were obtained:
# Experiment in all cases: glycan array binding signal (z-score within array); higher = stronger binding
# Settings in all cases: glycan notation: IUPAC condensed, linker removed
# [1] = biological target: Fuc(a1-2)Gal(b1-3)[Fuc(a1-4)]GlcNAc
# In short: (§1)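 From the Consortium for Functional Glycomics database, 3228 arrays were curated, keeping only those whose protein sequence was available. Binding is given as a within-array Z-score averaged across arrays sharing a protein sequence and across linkers. Negative Z-scores can be read as non-binding.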
# [2] = biological target: Fuc(a1-2)Gal(b1-4)[Fuc(a1-3)]GlcNAc(b1-2)Man(a1-3)[Fuc(a1-2)Gal(b1-4)[Fuc(a1-3)]GlcNAc(b1-2)Man(a1-6)]Man(b1-4)GlcNAc(b1-4)GlcNAc
# In short: as §1
# [3] = biological target: Fuc(a1-2)[GalNAc(a1-3)]Gal(b1-4)GlcNAc(b1-2)Man(a1-3)[Fuc(a1-2)[GalNAc(a1-3)]Gal(b1-4)GlcNAc(b1-2)Man(a1-6)]Man(b1-4)GlcNAc(b1-4)GlcNAc
# In short: as §1
# [4] = biological target: Fuc(a1-3)[Gal(b1-4)]GlcNAc
# In short: as §1
# [5] = biological target: Fuc(a1-3)[Gal(b1-4)]GlcNAc(b1-4)Gal(b1-4)[Fuc(a1-3)]GlcNAc
# In short: as §1
# [6] = biological target: Gal(b1-3)[Fuc(a1-4)]GlcNAc(b1-2)Man(a1-3)[Gal(b1-3)[Fuc(a1-4)]GlcNAc(b1-2)Man(a1-6)]Man(b1-4)GlcNAc(b1-4)GlcNAc
# In short: as §1
# [7] = biological target: Gal(b1-4)GlcNAc(b1-2)Man(a1-3)[GlcNAc(b1-2)Man(a1-6)]Man(b1-4)GlcNAc(b1-4)GlcNAc
# In short: as §1
# [8] = biological target: Gal(b1-4)GlcNAc(b1-3)GalNAc
# In short: as §1
# [9] = biological target: Gal(b1-4)GlcNAc(b1-3)[GlcNAc(b1-6)]Gal(b1-4)GlcNAc
# In short: as §1
# [10] = biological target: Gal3S(b1-3)[Fuc(a1-4)]GlcNAc
# In short: as §1
# [11] = biological target: Gal3S(b1-4)[Fuc(a1-3)]Glc6S
# In short: as §1
# GalNAc(a1-3)Gal = biological target: GalNAc(a1-3)Gal
# In short: as §1
# [12] = biological target: GalNAc(b1-3)Gal(a1-6)Gal(b1-4)Glc
# In short: as §1
# Glc(b1-6)Glc = biological target: Glc(b1-6)Glc
# In short: as §1
# [13] = biological target: GlcNAc(a1-4)Gal(b1-4)GlcNAc(b1-3)Gal(b1-4)GlcNAc(b1-3)Gal(b1-4)GlcNAc
# In short: as §1
# [14] = biological target: GlcNAc(a1-4)Gal(b1-4)GlcNAc(b1-3)Gal(b1-4)[Fuc(a1-3)]GlcNAc(b1-3)Gal(b1-4)[Fuc(a1-3)]GlcNAc
# In short: as §1
# [15] = biological target: GlcNAc(b1-2)Gal(b1-3)GalNAc
# In short: as §1
# [16] = biological target: GlcNAc(b1-2)Man(a1-3)[GlcNAc(b1-2)Man(a1-6)]Man(b1-4)GlcNAc(b1-4)[Fuc(a1-6)]GlcNAc
# In short: as §1
# GlcNAc(b1-3)Gal = biological target: GlcNAc(b1-3)Gal
# In short: as §1
# [17] = biological target: GlcNAc(b1-3)Gal(b1-3)GalNAc
# In short: as §1
# [18] = biological target: Neu5Ac(a2-3)Gal(b1-3)[Neu5Ac(a2-6)]GalNAc
# In short: as §1
# [19] = biological target: Neu5Ac(a2-3)Gal(b1-4)GlcNAc(b1-3)Gal(b1-4)[Fuc(a1-3)]GlcNAc
# In short: as §1
# [20] = biological target: Neu5Ac(a2-3)Gal(b1-4)[Fuc(a1-3)]GlcNAc(b1-3)GalNAc
# In short: as §1
# [21] = biological target: Neu5Ac(a2-3)Gal(b1-4)[Fuc(a1-3)]GlcNAc(b1-6)[Gal(b1-3)]GalNAc
# In short: as §1
# [22] = biological target: Neu5Ac(a2-3)Gal6S(b1-4)GlcNAc
# In short: as §1
# [23] = biological target: Neu5Ac(a2-6)Gal(b1-4)GlcNAc(b1-2)Man(a1-3)[GlcNAc(b1-2)Man(b1-4)GlcNAc(b1-2)Man(a1-6)]Man(b1-4)GlcNAc(b1-4)GlcNAc
# In short: as §1
# [24] = biological target: Neu5Ac(a2-6)GlcNAc(b1-4)GlcNAc(b1-4)GlcNAc
# In short: as §1
# [25] = biological target: Neu5Ac9Ac(a2-3)Gal(b1-4)GlcNAc
# In short: as §1
# [26] = biological target: Neu5Gc(a2-3)Gal(b1-4)GlcNAc
# In short: as §1
binder,measurement,setting,value
B1,glycan array binding signal (z-score),[1],0.187
same,glycan array binding signal (z-score),[2],1.41
same,glycan array binding signal (z-score),[3],-0.071
same,glycan array binding signal (z-score),[4],0.23
same,glycan array binding signal (z-score),[5],1.44
same,glycan array binding signal (z-score),[6],1.39
same,glycan array binding signal (z-score),[7],-0.349
same,glycan array binding signal (z-score),[8],0.454
same,glycan array binding signal (z-score),[9],0.261
same,glycan array binding signal (z-score),[10],5.04
same,glycan array binding signal (z-score),[11],0.993
same,glycan array binding signal (z-score),GalNAc(a1-3)Gal,-0.538
same,glycan array binding signal (z-score),[12],-0.617
same,glycan array binding signal (z-score),Glc(b1-6)Glc,-0.765
same,glycan array binding signal (z-score),[13],-0.25
same,glycan array binding signal (z-score),[14],1.8
same,glycan array binding signal (z-score),[15],0.324
same,glycan array binding signal (z-score),[16],7.79
same,glycan array binding signal (z-score),GlcNAc(b1-3)Gal,-0.636
same,glycan array binding signal (z-score),[17],1.23
same,glycan array binding signal (z-score),[18],0.026
same,glycan array binding signal (z-score),[19],0.289
same,glycan array binding signal (z-score),[20],3.61
same,glycan array binding signal (z-score),[21],1.73
same,glycan array binding signal (z-score),[22],-0.227
same,glycan array binding signal (z-score),[23],-0.667
same,glycan array binding signal (z-score),[24],-0.434
same,glycan array binding signal (z-score),[25],0.407
same,glycan array binding signal (z-score),[26],-0.102
